# HPGD inh: qHTS Assay for Inhibitors of HPGD (15-Hydroxyprostaglandin Dehydrogenase); Potency, µM, for inactives: at the top dose activity change, negative = inhibition, actives largely listed as inhibitors; 150,000 compounds, 4.3% hits; purified HPGD, NADH fluorescence kinetic, PGE2 substrate; 15-hydroxyprostaglandin dehydrogenase [NAD(+)] (Homo sapiens), P15428; note: potency is the fitted concentration of half-maximal effect
#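 NADH formation kinetics: reaction with 30 uM PGE2 and 1 mM NAD+ (final), 20 nM enzyme, Tris-HCl pH 8 with Tween 20, after 15 min compound preincubation at room temperature. Fluorescence change, last versus first of five reads.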
# ALDH1A1 block: qHTS Assay for Inhibitors of Aldehyde Dehydrogenase 1 (ALDH1A1); Aldehyde dehydrogenase 1A1 (Homo sapiens), P00352; Purified ALDH1A1, NADH fluorescence, propionaldehyde substrate; Potency, µM (titrated, usually from 75.3 µM), without a hit: at the highest dose activity, negative = inhibition, actives largely listed as inhibitors; 220,000 compounds, 7.3% hits;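 note: potency is the fitted concentration of half-maximal effect; plate controls were no enzyme wells and a reference inhibitor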
# PNC inhibitor: High Content Assay for Compounds that inhibit the Assembly of the Perinucleolar Compartment; 140,000 compounds, 3.1% hits; AID 2417, 2010; PC3M PTB-GFP, PNC prevalence imaging, 16 h; active compounds read low; activity change (PNC), negative = inhibition, % at 10 µM;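 active = readout at or below -70, meaning at least 70% loss of cells showing the perinucleolar compartment, a nuclear body marking cancer cells; inconclusive = readout between -30 and a set limit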;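 note: plate controls were DMSO wells for no effect and camptothecin positive control wells for full effect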
#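 PC3M cells stably expressing PTB-GFP, 750–1000 cells/well, treated 16 h at 37 °C with compound (23 nl of library stock), in duplicate. After paraformaldehyde fixation and Hoechst stain, imaged at 20x; PNC prevalence scored by image analysis.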
# LMNA splice mod: qHTS Assay for Modulators of Lamin A Splicing | AID 1487, 2009 | Potency, µM (series often up to 46.1 µM), for inactives: top-dose ratio change, negative = inhibition, most hits filed as inhibitors | HeLa LMNA splicing GFP/RFP minigene ratio, 48 h | 200,000 compounds, 0.01% hits; active = well fitted inhibition curve with a large enough effect in the signal ratio, with a control signal flat, not every such curve was filed as active; inconclusive = small, poorly fitted or top-dose-only effect, or effect the other way, or a change in a side signal; the % refers to the signal ratio; note: potency is the fitted concentration of half-maximal effect
#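 S3 HeLa stable clones carrying a lamin A-EGFP splicing minigene plus DsRed2 were seeded at 600 cells/well in Opti-MEM with 2% FBS, pin-dosed and incubated 48 h at 37°C. Acumen cytometry (488 nm) gave the GFP/RFP total-intensity ratio.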
# 12-hLO inh: qHTS Assay for Inhibitors of 12-hLO (12-human lipoxygenase) | Potency, µM (highest dose often 57.1 µM), for inactives: at the top dose activity change, negative = inhibition, usual class: inhibitors | 150,000 compounds, 0.12% hits | purified 12-hLO, xylenol orange hydroperoxide absorbance; active = well fitted inhibition curve with a large enough effect; inconclusive = small, poorly fitted or top-dose-only effect; note: potency is the fitted concentration of half-maximal effect; nearly all actives have a fitted effect of over 55% in size
# Target sequence (P18054 whole entry, looked up): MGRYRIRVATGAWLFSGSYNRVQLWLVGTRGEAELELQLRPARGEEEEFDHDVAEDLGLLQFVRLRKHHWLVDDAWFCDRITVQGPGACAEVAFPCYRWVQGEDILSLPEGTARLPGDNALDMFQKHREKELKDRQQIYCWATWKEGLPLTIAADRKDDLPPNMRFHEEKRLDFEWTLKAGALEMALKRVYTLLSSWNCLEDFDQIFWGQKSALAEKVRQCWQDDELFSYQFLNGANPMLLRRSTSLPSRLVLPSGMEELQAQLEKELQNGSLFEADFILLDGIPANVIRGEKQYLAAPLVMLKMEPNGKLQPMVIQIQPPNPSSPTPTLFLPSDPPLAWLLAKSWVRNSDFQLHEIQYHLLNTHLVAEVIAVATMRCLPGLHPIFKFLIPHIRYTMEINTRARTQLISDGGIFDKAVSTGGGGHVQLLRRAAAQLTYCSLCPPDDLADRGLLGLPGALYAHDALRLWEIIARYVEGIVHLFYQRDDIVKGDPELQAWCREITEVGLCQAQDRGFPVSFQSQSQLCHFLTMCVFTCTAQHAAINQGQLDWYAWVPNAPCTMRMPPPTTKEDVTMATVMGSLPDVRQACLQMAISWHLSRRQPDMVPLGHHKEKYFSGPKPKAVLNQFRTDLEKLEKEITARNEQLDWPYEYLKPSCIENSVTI
#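 Lipoxygenase turnover measured by absorbance at 573 and 405 nm after Fe-XO development. Human 12hLO 150 nM, arachidonate 40 uM, pH 7.0 Hepes buffer with detergent; 15 min compound preincubation, 30 min reaction.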
# Numbers without * were called inactive; ? = inconclusive; nt = not tested or not shown; ! = not confirmed by another sample; [ ] = dose if it differs, or a comment. Compounds with a hit are over-represented: about 10% of the library has one in this group of screens. Unless noted, calls come from the whole dose curve; as a rule, active = well fitted inhibition curve with a large enough effect (not every such curve was filed as active); inconclusive = small, poorly fitted or top-dose-only effect, or another doubt; inactive = no such curve, though single readings can be large or run the other way. Unless noted, % is set by controls: 0 for no effect and ±100 for the full control effect.
SMILES,HPGD inh,ALDH1A1 block,PNC inhibitor,LMNA splice mod,12-hLO inh
COc1ccc(-c2nc3ccccc3c(=O)n2-c2ccc(OC)cc2)cc1,nt,11.2µM*,nt,nt,nt
CC(C)C(=O)CP(=O)(O)O,-9.9%,-5.9%[13.5 µM],nt,nt,-0.6%[11.4 µM]
COc1ccc2c(c1O)-c1cccc3c1[C@H](C2)N(C)CC3,nt,nt,nt,nt,-2.3%
CCC(C(=O)O)C1CCC(C)C(C(C)C(O)C(C)C(=O)C(CC)C2OC3(C=CC(O)[C@@]4(CC[C@](C)(C5CC[C@@](O)(CC)C(C)O5)O4)O3)C(C)CC2C)O1 (stereo partly specified),-13.7%,3.4%,nt,?,-6.4%
CC/C(=N\N1CCN(C)CC1)c1c(O)[nH]c(=O)[nH]c1=O,-10.7%,-5.1%,-10.6,-16.5%,0.1%
CCCCC(CC)COC(=O)c1ccc(C(=O)OCC(CC)CCCC)c(C(=O)OCC(CC)CCCC)c1 (stereo unspecified),-5.9%,?,nt,nt,-2.1%
CN(C)C1C(=O)C(C(N)=O)=C(O)[C@@]2(O)C(=O)C3=C(O)c4c(O)ccc(Cl)c4[C@](C)(O)C3CC12 (stereo partly specified),?,20.8%,nt,nt,-0.6%
CCn1c(O)c(C(c2ccccn2)c2c(O)n(CC)c(=S)[nH]c2=O)c(=O)[nH]c1=S,-8.0%,25.1µM*,59.9,0.5%,-9.5%
O=C(c1ccco1)N1CCC[C@@]2(CCN(Cc3ccncc3)C2)C1,-6.6%,10µM*,nt,nt,-1.4%
CC/C=C\C[C@@H](/C=C/C=C\C/C=C\C/C=C\CCCC(=O)O)OO,0.0%,-2.4%,nt,nt,0.9%
CCc1cccc(NC(=O)Cn2c(=O)oc3cc(S(=O)(=O)N4CCOCC4)ccc32)c1,-16.5%,?,0.4,?,-2.0%
O=[N+]([O-])CCO,-11.0%,17.8µM*,nt,nt,-4.6%
CN(C(=O)Cc1ccc(Cl)c(Cl)c1)[C@H](CN1CCCC1)c1cccc(N=C=S)c1,-8.8%,?,nt,nt,-14.9%
O=C(c1cc(-c2cccnc2)nc2ccc(Cl)cc12)N1CCC2(CC1)OCCO2,-9.3%,7.08µM*,7.9,-3.0%,-3.1%
CCN(CC)c1ccc(C=C2C(=O)NC(=S)NC2=O)cc1,nt,0.112µM*,nt,?,nt
Cc1ccccc1-n1c(-c2ccco2)nc2ccccc2c1=O,-12.1%,-9.9%,194.1,?,1.6%
O=C1NC(=O)N(Cc2ccc(F)cc2)C(=O)/C1=C\c1ccoc1,nt,-6.0%,nt,16.5%[46 µM],nt
CC(=O)Oc1ccc(Cl)c2cccnc12,-7.0%,5.7%,nt,nt,?
CC(=O)O[C@]1(c2ccccc2)CCN(C)[C@H]2CCCC[C@@H]21,-5.9%,0.3%,29.0,1.6%,2.4%
CCOP(=S)(OCC)Oc1ccc([N+](=O)[O-])cc1,-12.2%,15.8µM*,nt,nt,-1.3%
CC[C@@H](CO)NC(=O)[C@@H]1C=C2c3cccc4c3c(cn4C)C[C@H]2N(C)C1,?,3.16µM*,?,?,-2.6%
C=CCBr,-3.9%,-16.7%,nt,nt,-1.5%
NC1CCc2cc(O)c(O)cc2C1 (stereo unspecified),-13.8%,7.94µM*!,nt,?,nt
COc1ccc(/C=C/C2=CCN(C)CC2)cc1,nt,25.1µM*,nt,-13.9%[46 µM],nt
Cn1c(O)c(/C=N/Nc2ccccc2)c(=O)n(C)c1=O,nt,10µM*,nt,-10.4%[9.22 µM],nt
SMILES,HPGD inh,ALDH1A1 block,PNC inhibitor,LMNA splice mod,12-hLO inh
CN(C)c1ccc(/C=C2/C(=O)NC(=O)N(CCc3ccc(F)cc3)C2=O)cc1,10µM*,0.631µM*,-20.5,4.7%,-15.1%
CC1CC(C)CN(CC(=O)c2ccc(OC(F)F)cc2)C1 (stereo unspecified),-8.5%,1.26µM*,?,?,1.7%
NC(Cc1ccc(N(CCCl)CCCl)cc1)C(=O)O (stereo unspecified),3.3%,31.6µM*,nt,?,-6.8%
O=[N+]([O-])C(Br)Br,?,1.41µM*,nt,nt,-6.2%
CSc1ccc(CNC2CN3CCC2CC3)cc1 (stereo unspecified),-2.0%,-0.3%,-105.8*,10.2%,9.3%
NCCc1c[nH]c2ccc(O)cc12,-3.0%,11.3%,nt,nt,-1.9%[0.00818 µM]
Oc1c(Br)cc(Br)cc1Br,-9.2%,-0.6%,nt,?,-7.0%
COc1ccc(CN2C(=O)NC(=O)/C(=C/c3ccc([N+](=O)[O-])o3)C2=O)cc1,nt,17.8µM*,nt,nt,nt
Cn1cc(NC(=O)CCl)cn1,nt,17.8µM*,nt,nt,nt
Nc1nc(SCCC(F)=C(F)F)n[nH]1,nt,5.3%,nt,4.9%[46 µM],nt
Cc1ccc(N2C(=O)NC(=O)/C(=C\c3ccoc3)C2=O)cc1,nt,?,nt,11.5%[46 µM],nt
[CH3][Hg][Cl],?,0.708µM*,nt,nt,-0.8%
O=NN(CCO)CCO,-6.7%,?,nt,nt,4.4%
NC(=O)c1ncn(C2OC(CO)C(O)C2O)n1 (stereo unspecified),-12.6%,-9.8%,nt,?,2.3%
Oc1ccc(Cl)cc1Sc1cc(Cl)ccc1O,2.51µM*,?,nt,nt,-28.0%[11.4 µM]
CC(C)Br,-3.4%,10.1%,nt,nt,-3.0%
O=C(Nc1nnc(-c2ccco2)o1)c1cccc2ccccc12,-24.2%,4.2%,-21.3,?,-13.2%
C[C@]12CC[C@@H]3[C@H](CCC4=CC(=O)CC[C@]43C)[C@]1(O)CC[C@@]2(O)C(=O)CO,-6.7%,7.5%[13.5 µM],nt,nt,2.3%[11.4 µM]
CC(C)(C)NC[C@H](O)c1ccccc1Cl,nt,nt,nt,nt,-1.5%
CCOC(=O)c1ccc(N2C(=O)CC(N3CCC(O)(c4ccc(Br)cc4)CC3)C2=O)cc1 (stereo unspecified),?,1.58µM*,50.3,5.8%,-5.8%
N#CCCC#N,-10.2%,28.2µM*,nt,nt,-4.5%
COc1ccc(C(=O)CN2CCCCC2)cc1,nt,?,nt,-2.3%[46 µM],nt
O=C(Cc1ccccc1)Oc1cccc(N2C(=O)CCC2=O)c1,-8.4%,-8.9%,-99.6*,6.3%,4.2%
Cc1nc2c(=O)n(C)c(=O)nc-2n(C)n1,-18.4%,-4.8%,-92.8*,?,-17.3%
Cc1ccc(/C=C2/C(=O)NC(=O)N(CC3CCCO3)C2=O)s1 (stereo unspecified),14.1µM*,10µM*,-3.4,0.3%,-3.2%
Nc1cc(Cl)ccc1Cl,-1.3%,-3.2%,nt,nt,4.0%
Cc1noc(NS(=O)(=O)c2ccc(NC(=O)CCCOc3ccc(Cl)cc3Cl)cc2)c1C,25.1µM*,3.2%,-11.3,1.9%,-3.3%
O=c1c2ccccc2nc(-c2ccc([N+](=O)[O-])cc2)n1-c1ccccc1,-14.5%,3.16µM*,-7.4,-7.0%,-5.8%

# High-throughput results as filed in PubChem.
